According to PubChem BioAssay (EPA / NIEHS):
Results filed as inconclusive are left out. Active and inactive are the calls of the source. Rule for the calls: active = hit-call score of the fitted dose curve at least 0.9, where 1 is the maximum; inconclusive = response in the unintended direction; inactive = score below 0.9.

Legend:
[1] = TOX21_p53_BLA_p2_viability: Viability Assessment in the Tox21 HCT-116 p53 Agonism Beta-lactamase Assay, Phase 2 (AID 2283591);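 note: actives lower the ATP signal meaning cytotoxicity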
How it was run: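 HCT-116 p53-bla cells (4000/well) rested 5 h at 37C, then received compounds in DMSO (217-fold dilution) for 16 h at 37C, 5% CO2. After the CCF4 read, CellTiter-Glo was added; ATP luminescence was read after 30 min at room temperature.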

[2] = biological target: Cellular tumor antigen p53 (Homo sapiens) (UniProt P04637); test: TOX21_p53_BLA_p2_ratio: Tox21 HCT-116 p53 Agonism Beta-lactamase Assay, Ratio, Phase 2 (AID 2283592)
How it was run: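 First, HCT116 reporter cells settle for 5 h at 37C. Next, DMSO compound solutions are pinned in (217-fold dilution) and left 16 h. Finally, CCF4-AM substrate is loaded 2 h at room temperature and the 460/530 nm ratio read.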

[3] = biological target: Cellular tumor antigen p53 (Homo sapiens) (UniProt P04637); test: TOX21_p53_BLA_p3_ratio: Tox21 HCT-116 p53 Agonism Beta-lactamase Assay, Ratio, Phase 3 (AID 2283596)
How it was run: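 Cells were seeded at 4000/well, rested 5 h at 37C, then dosed with DMSO compound solutions (217-fold dilution) for 16 h. CCF4-AM substrate was loaded for 2 h at room temperature, and the 460/530 nm emission ratio was fitted for gain of signal versus DMSO.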

[4] = biological target: Cellular tumor antigen p53 (Homo sapiens) (UniProt P04637); test: TOX21_p53_BLA_p5_ratio: Tox21 HCT-116 p53 Agonism Beta-lactamase Assay, Ratio, Phase 5 (AID 2283599)
How it was run: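 HCT-116 cells carrying a p53-inducible beta-lactamase reporter were seeded at 4000 cells/well and dosed after 5 h with compound in DMSO (217-fold dilution). After 16 h at 37C, CCF4-AM substrate was added for 2 h, and the 460/530 nm emission ratio was scored as gain-of-signal versus DMSO.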

[5] = biological target: Cellular tumor antigen p53 (Homo sapiens) (UniProt P04637); test: TOX21_p53_BLA_p4_ratio: Tox21 HCT-116 p53 Agonism Beta-lactamase Assay, Ratio, Phase 4 (AID 2283601)
How it was run: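 HCT116 cells carrying an inducible beta-lactamase reporter were plated at 4000 cells/well, rested 5 h, then exposed to compounds in DMSO (217-fold dilution) for 16 h at 37C. CCF4-AM substrate was loaded 2 h at room temperature; 460/530 nm emission ratio scored gain-of-signal versus DMSO.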

[6] = TOX21_p53_BLA_p4_viability: Viability Assessment in the Tox21 HCT-116 p53 Agonism Beta-lactamase Assay, Phase 4 (AID 2283597);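 note: hits lower the luminescence signal meaning cytotoxicity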
How it was run: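 4000 HCT116 cells per well; 5 h attachment; compounds from DMSO, 217-fold dilution; 16 h at 37C. Then CCF4-AM, 2 h RT, followed by CellTiter-Glo, 30 min RT, luminescence. Decrease = cytotoxicity.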

[7] = TOX21_p53_BLA_p5_viability: Viability Assessment in the Tox21 HCT-116 p53 Agonism Beta-lactamase Assay, Phase 5 (AID 2283600)
How it was run: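 Decreased CellTiter-Glo luminescence denotes lost viability. Exposure: 16 h at 37C, 5% CO2, with compounds from DMSO stocks diluted 217-fold in wells of 4000 cells.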

Measured: outcome

Chain of Cellular tumor antigen p53 (Homo sapiens) (P04637 whole entry, looked up): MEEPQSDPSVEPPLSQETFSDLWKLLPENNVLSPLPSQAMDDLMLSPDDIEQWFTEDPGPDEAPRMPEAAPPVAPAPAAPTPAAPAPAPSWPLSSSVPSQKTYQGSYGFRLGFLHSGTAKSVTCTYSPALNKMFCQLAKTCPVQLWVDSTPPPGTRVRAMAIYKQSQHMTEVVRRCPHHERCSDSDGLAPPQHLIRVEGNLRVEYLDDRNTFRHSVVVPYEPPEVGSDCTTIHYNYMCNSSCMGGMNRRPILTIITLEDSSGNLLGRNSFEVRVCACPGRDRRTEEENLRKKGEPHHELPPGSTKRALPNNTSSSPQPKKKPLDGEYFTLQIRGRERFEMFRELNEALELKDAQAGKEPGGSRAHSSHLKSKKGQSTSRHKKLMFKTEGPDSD

CNC(=O)Oc1cc(C)c(N(C)C)c(C)c1
not listed: [6] | [7]
inactive: all other assays above

CCOC(=O)N(C)C(=O)CSP(=S)(OCC)OCC
not listed: [3]
inactive: all other assays above
